# Rows were chosen to be rich in hits. Some 19% of all compounds tested hit in one or more screens of this group.
# TDP1 inh – qHTS Assay for Inhibitors of Tyrosyl-DNA Phosphodiesterase (TDP1). Potency, µM (highest dose often 130 µM), inactives show top-dose activity change, negative = inhibition, actives largely listed as inhibitors. recombinant TDP1, AlphaScreen DNA substrate cleavage. actives 0.28% (n = 350,000). AID 485290, 2010; further: potency means the concentration at half of the fitted maximal effect; nearly all actives have a fitted effect of over 40% in size
# Target sequence (Q9NUW8 whole entry, looked up): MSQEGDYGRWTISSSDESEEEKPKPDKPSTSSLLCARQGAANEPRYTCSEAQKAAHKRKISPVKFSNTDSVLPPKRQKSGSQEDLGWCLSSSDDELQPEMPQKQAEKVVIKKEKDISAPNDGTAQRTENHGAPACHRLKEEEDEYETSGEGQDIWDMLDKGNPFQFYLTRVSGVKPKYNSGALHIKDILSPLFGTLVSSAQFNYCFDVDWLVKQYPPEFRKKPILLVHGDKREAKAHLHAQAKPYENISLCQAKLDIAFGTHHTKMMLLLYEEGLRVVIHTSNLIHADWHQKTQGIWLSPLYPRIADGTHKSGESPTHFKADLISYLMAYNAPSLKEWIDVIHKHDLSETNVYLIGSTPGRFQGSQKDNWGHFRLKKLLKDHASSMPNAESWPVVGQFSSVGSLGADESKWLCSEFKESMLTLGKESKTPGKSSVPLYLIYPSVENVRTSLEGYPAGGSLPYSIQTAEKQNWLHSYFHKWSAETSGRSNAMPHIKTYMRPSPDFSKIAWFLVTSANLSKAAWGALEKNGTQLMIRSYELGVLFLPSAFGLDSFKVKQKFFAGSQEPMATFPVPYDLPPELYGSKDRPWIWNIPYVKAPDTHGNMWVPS
#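 Recombinant E. coli-expressed Tdp1 (1 nM) preincubated with compound 15 min at RT, then 5'-biotin/3'-phosphotyrosine-FITC DNA substrate (15 nM) added for 5 min. AlphaScreen beads (10 ug/ml) added, 10 min RT; tyrosine-FITC cleavage read as signal loss.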
# TDP1 cell CPT – qHTS for Inhibitors of human tyrosyl-DNA phosphodiesterase 1 (TDP1): qHTS in cells in presence of CPT. chicken DT40 Tdp1-/-;hTDP1 cells + 20 nM CPT, ATP luminescence, 48 h. actives 12% (n = 420,000). Potency, µM (highest dose often 46.2 µM), without a hit: at the top dose activity change, negative = growth inhibition, usual class: inhibitors; further: potency means the concentration at half of the fitted maximal effect; nearly all actives have a fitted effect of over 55% in size
#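 Chicken DT40 Tdp1-/- cells complemented with human TDP1, 400 cells/well, exposed to compounds plus 20 nM camptothecin for at least 48 h at 37 C; viability read as ATP content by CellTiter-Glo luminescence.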
# TDP1 cell noCPT – qHTS for Inhibitors of human tyrosyl-DNA phosphodiesterase 1 (TDP1): qHTS in cells in absence of CPT | actives 15% (n = 420,000) | DT40 Tdp1-/- hTDP1 cells, no CPT, ATP luminescence, 48 h | Potency, µM (top dose mostly 46.2 µM), for the others: at the top dose activity change, negative = growth inhibition, actives largely listed as inhibitors; further: potency means the concentration at half of the fitted maximal effect; nearly all actives have a fitted effect of over 55% in size
#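 Readout: luminescence from CellTiter-Glo after 30 min in the dark at RT. Cells: DT40 Tdp1-/- with stable hTDP1, 400/well. Exposure: compounds alone, ≥48 hr, 37 °C.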
# ELG1 repair inh – qHTS screen for small molecules that inhibit ELG1-dependent DNA repair in human embryonic kidney (HEK293T) cells expressing luciferase-tagged ELG1 | HEK293T ELG1-luciferase reporter, luminescence, 16 h; DNA damage induced by 5-fluorouridine | actives 2.3% (n = 330,000) | Potency, µM (series often up to 46.1 µM), inactives show top-dose activity change, negative = inhibition, actives largely listed as inhibitors; further: potency means the concentration at half of the fitted maximal effect; nearly all actives have a fitted effect of over 55% in size
#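 Overnight (16 hr) co-exposure of 2,000 cells/well to 5-fluorouridine and compound at 37 °C preceded detection. Luciferase was quantified via ONE-Glo luminescence; loss of signal denotes inhibition.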
# IL-1B inflam inh – qHTS for Inhibitors of Inflammasome Signaling: IL-1-beta AlphaLISA Primary Screen; THP-1 LPS/ATP IL-1B secretion, AlphaLISA, 16 h; stronger effect = lower value; activity change, % at 57.5 µM; actives 4.7% (n = 360,000); in the data active means activity change below about -50%; inconclusive means mostly about -30% to -49%
#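 THP-1 cells pretreated 1 hr with compounds (up to 57.5 uM final), then stimulated with LPS (250 ng/mL final) plus ATP (1.25 mM final); secreted IL-1B measured by AlphaLISA after 16 hr, decreased signal indicating inhibition.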
# Giardia killer – Small Molecules that selectively kill Giardia lamblia: qHTS; Giardia lamblia trophozoite viability; AID 540267, 2011; actives 0.15% (n = 340,000); activity change, % at 7.66 µM, hits read low; in the data active means activity change below about -80%; inconclusive means between about -30% and that limit;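 further: parasites exposed to compound for two days anaerobically before the ATP read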
#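 Killing of trophozoites was scored by loss of ATP luminescence after a 48 hrs anaerobic exposure to compounds at 37 deg C, using 100 cells per well.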
# * = called active by the depositor; ? = inconclusive; nt = not tested or not shown; [ ] = remark or other dose. Unless noted, the call rests on the fitted dose curve; in most records, active means well fitted curve in the direction sought with a large enough effect; inconclusive means small, poorly fitted or top-dose-only effect, or another doubt; inactive means no such curve, though single readings can be large; an effect the other way counts as inactive or inconclusive. On the % scale 0 is the no-effect control and ±100 the full control effect.
SMILES,TDP1 inh,TDP1 cell CPT,TDP1 cell noCPT,ELG1 repair inh,IL-1B inflam inh,Giardia killer
Cc1ccc(NC(=O)Cn2nc(N3CCN(c4ccccc4)CC3)ccc2=O)cc1F,11%,?,?,nt,nt,nt
Cc1nnc(SCc2cc(=O)[nH]c(/N=C(\N)Nc3ccccc3)n2)s1,nt,?,21µM*,0%,22,-16
CC(NC(=O)c1cccnc1)c1nnc2n1CCN(Cc1ccc(-c3ccccc3Cl)o1)CC2 (centres undefined),nt,-5%,-22%,nt,nt,nt
Cn1nc(-c2ccc(OCC(=O)Nc3ccc(Cl)cc3)cc2)c2ccccc2c1=O,nt,?,21µM*,nt,nt,nt
COc1ccc(NC(=O)C23CC4CC(CC(Cl)(C4)C2)C3)cc1S(=O)(=O)N1CCOCC1,0%,-22%,?,16µM*,3,15
O=c1cc(Cc2nnc(SCc3ccccc3)n2-c2ccc(Cl)cc2)[nH]c(=O)[nH]1,1%,-3%,29%,25%,7,-24
Cc1nc2c(OCCC3CCCCC3)cccn2c1N(C)C(=O)CCC1CCCC1,nt,?,16µM*,nt,-53*,nt
CCOc1ccc(NC(=O)CN(c2ccc(CC)cc2)S(=O)(=O)c2c(C)noc2C)cc1,12%,12µM*,13µM*,nt,nt,nt
COc1ccccc1CNC(=O)[C@@H]1CCCN1S(=O)(=O)c1ccc(C)cc1,-3%,-29%,-27%,-13%,0,27
CC(C)(C)c1ccc(C(=O)NCC(=O)OC(C(=O)Nc2cc(C(F)(F)F)ccc2Cl)c2ccccc2)cc1 (centres undefined),0%,nt,nt,nt,nt,nt
Cc1ccc2c(c1)N(C(=O)N1CCC(C(=O)Nc3cccc(F)c3)CC1)CCO2,0%,?,18µM*,nt,nt,nt
CC(O)CNc1cnccn1 (centres undefined),-2%,-4%,-1%,16%,44,-9
COC(=O)c1ccccc1NC(=O)C1CCCO1 (centres undefined),-1%,6%,11%,8%,18,6
Cc1ccccc1NC(=O)CSc1nc(N)c2c3c(sc2n1)CSC(C)(C)C3,3%,23µM*,?,?,13,5
O=C1NCCO1,nt,1%,1%,0%,-2,20
COc1cccc(NC(=O)c2ccccc2Oc2ccccc2)c1,nt,-7%,-8%,4%,-24,-13
CCC(=O)N1CCc2cc(Br)cc(S(=O)(=O)CCC(=O)Nc3cccc(CC)c3)c21,0%,-17%,-15%,nt,nt,nt
CCCOc1ccc(/C(O)=C2/C(=O)C(=O)N(c3ccccn3)C2c2ccc(OC)cc2)cc1C (centres undefined),nt,-30%,-5%,-1%,-7,6
CC1CCCC(C)N1CCCNC(=O)c1nn(C)c2c1CSc1ccccc1-2 (centres undefined),3%,-2%,0%,?,?,31
C/C(=N\NS(=O)(=O)c1ccc(C(C)(C)C)cc1)c1ccccc1,nt,-5%,2%,-20%,53,1
Cc1ccc(NC(=O)C2CCCN(C(=O)c3ccc(Cl)cc3)C2)cc1S(=O)(=O)N1CCOCC1 (centres undefined),3%,21µM*,16µM*,?,-19,12
O=C(c1ccncc1)N1CCC[C@@]2(CCN(c3ccccn3)C2)C1,nt,26%,0%,nt,nt,nt
Cn1nc(C(=O)Nc2ccc(S(=O)(=O)N3CCCCC3)cc2)ccc1=O,3%,?,21µM*,16µM*,12,-15
Cc1cc2c(s1)c1cnn(Cc3ccc(C(F)(F)F)cc3F)c(=O)c1n2C,-2%,nt,nt,nt,nt,nt
COc1cc(NC(=O)c2nccn2C)cc(C(=O)Nc2cccc(C(F)(F)F)c2)c1,4%,?,6.5µM*,8%,61,-1
SMILES,TDP1 inh,TDP1 cell CPT,TDP1 cell noCPT,ELG1 repair inh,IL-1B inflam inh,Giardia killer
COC(=O)C(Cc1ccccc1)NC(=O)c1cccc(S(=O)(=O)N(C)C)c1 (centres undefined),3%,-1%,-5%,?,-89*,7
COCCCNC(=O)c1ccc(Cn2c(SCc3ccc(F)cc3)nc3cccnc32)cc1,1%,?,15µM*,nt,nt,nt
Cc1ccccc1C(=O)N(Cc1nc2ccccc2c(=O)[nH]1)C1CCCC1,-3%,?,?,?,-3,-2
CCC(C)n1c(=O)c2sccc2n2c(CCCC(=O)NCc3ccccc3Cl)nnc12 (centres undefined),5%,1%,-21%,nt,nt,nt
CC1(c2ccccc2)NC(=O)N(CC(=O)NCCN2C(=O)S/C(=C\c3cccnc3)C2=O)C1=O (centres undefined),nt,-12%,5%,nt,-8,-1
Cc1ccc2nc(N3CCN(S(=O)(=O)c4ccc5c(c4)OCCO5)CC3)c(C#N)cc2c1,-7%,11µM*,?,-19%,9,4
O=C(CCn1nc(-c2ccccc2)ccc1=O)N1CCN(c2ccccc2)CC1,nt,?,-11%,0%,?,-17
O=C(NCC(c1cccs1)S(=O)(=O)c1cccs1)c1cccc(F)c1 (centres undefined),3%,16µM*,18µM*,nt,nt,nt
CCOC(=O)C1C(=O)OC(C)(C)C1C(CC)C(=O)c1c(C)cc(C)cc1C (centres undefined),-1%,18µM*,9.2µM*,?,59,-20
COCCNC(=O)c1ccc2c(c1)N(Cc1cc(C)ccc1C)C(=O)c1ccccc1S2=O (centres undefined),3%,?,15µM*,nt,nt,nt
